Most compounds without a hit are left out; they make up all but 7.3% or so of the library.
HCV inh – HCV inhibition; AID 651820; Huh7.5.1 HCVcc-Cre infection, luciferase reporter, 44 h; hit rate 3.4% among 340,000; Potency, µM (top dose mostly 41.8 µM), most hits filed as inhibitors
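Antiviral activity was scored by luciferase reporter output from cells infected with HCVcc-Cre (~0.5 moi) in presence of compound, 44 h infection period, cells seeded 1,000/well 4 h prior.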
AmpC inh no detg – blocks E. coli AmpC beta-lactamase in detergent-free assay | P00811 | Potency, µM (highest dose often 57.1 µM), hits mostly inhibitors | hit rate 0.52% among 330,000 | AmpC nitrocefin hydrolysis, absorbance 480 nm, 0.0001% Triton; further: nearly all actives have a fitted effect of over 20% in size
Target sequence (P00811 whole entry, looked up): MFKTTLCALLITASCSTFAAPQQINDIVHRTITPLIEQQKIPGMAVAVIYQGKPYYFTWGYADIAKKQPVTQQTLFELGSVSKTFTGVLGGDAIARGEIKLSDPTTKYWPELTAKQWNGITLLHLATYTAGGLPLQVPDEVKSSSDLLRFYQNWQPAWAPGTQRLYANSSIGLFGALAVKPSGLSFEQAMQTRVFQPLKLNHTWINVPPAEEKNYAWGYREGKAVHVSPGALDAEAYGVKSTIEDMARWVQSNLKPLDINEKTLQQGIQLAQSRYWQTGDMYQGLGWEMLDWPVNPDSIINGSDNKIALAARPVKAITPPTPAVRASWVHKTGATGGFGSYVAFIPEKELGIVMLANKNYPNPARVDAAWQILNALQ
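AmpC (5.3 nM in the dispensed reagent) in 20 mM phosphate pH 7.0 with 0.01% (detergent screen) or 0.0001% Triton X-100 was preincubated with compounds for 15 min at room temperature. Nitrocefin was then added from an 800 uM solution, and hydrolysis was followed at 480 nm.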
FMDV inh – antivirals against foot and mouth disease virus; FMDV antiviral cell-based qHTS; Potency, µM (top dose mostly 57.9 µM), most hits filed as inhibitors; hit rate 1.2% among 410,000; AID 1159524; calls by dose curve; tested in HEK293T cells; further: read-out not given here; nearly all actives have a fitted effect of over 45% in size
HCMV inh – blocks human cytomegalovirus replication | hit rate 4.5% among 410,000 | AID 1259415 | HFF cells, HCMV-luciferase reporter, 72 h; active compounds read low | activity change, negative = inhibition, % at 57.5 µM; in the data active means activity change below about -60%; inconclusive means no clear call, values can overlap the other calls; inactive means above about -39%
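Two-dose cell screen: HFF monolayers treated with compounds and infected with luciferase-expressing HCMV at 1 PFU/cell, 72 h at 37C, then lysed for luciferase measurement.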
AmpC inh detg – inhibitors of E. coli AmpC beta-lactamase with detergent | P00811 | AmpC hydrolysis of nitrocefin, absorbance 480 nm, 0.01% Triton | Potency, µM (top dose mostly 114 µM), actives largely listed as inhibitors | hit rate 0.041% among 370,000; further: nearly all actives have a fitted effect of over 25% in size
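20 mM phosphate pH 7.0 + 0.01% (detergent screen) or 0.0001% Triton X-100; 5.3 nM AmpC reagent; cpd preinc 15 min RT; nitrocefin (800 uM stock) to start; A480 q20 s × 4 min; Activity was normalised to no-enzyme and no-compound control wells.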
Each line names hits and unclear results; the compound was inactive in the other large screens; ! = repeats disagree. Unless noted, the call rests on the fitted dose curve; in most records, active means well fitted curve in the direction sought with a large enough effect; inconclusive means small, poorly fitted or top-dose-only effect, or another doubt; inactive means no such curve, though single readings can be large; an effect the other way counts as inactive or inconclusive.

CC(/C=C/c1ccccc1)=N/NC(=O)c1cnccn1	none
CC(=C/c1ccccc1)/C=N/NC(=O)c1ccc2nc[nH]c2c1	HCMV inh inconclusive
CCOC(=O)Cn1c(=O)oc2cc(S(=O)(=O)Nc3ccc(N(CC)CC)cc3C)ccc21	HCMV inh -76.6, AmpC inh detg inconclusive
CCN(CC)S(=O)(=O)c1cccc(C(=O)NC(Cc2c[nH]c3ccccc23)c2nnc3n2CCC3)c1 (stereo unspecified)	HCMV inh -61
C[C@H](C(=O)N[C@H](CO)c1ccccc1)N1Cc2ccc(N3CCOCC3)nc2C1=O	none (no result: HCV inh, AmpC inh no detg, FMDV inh, AmpC inh detg)
CCOc1ccccc1CNC(=O)CCc1c(C)nn(-c2ccc(N3CCCC3)nn2)c1C	HCMV inh -60 (no result: HCV inh, AmpC inh no detg)
c1ccc(-c2nnc(CN3CCN(c4ccccn4)CC3)o2)cc1	none (no result: HCV inh, AmpC inh no detg)
COc1nc2ccccc2c(=O)n1-c1ccc(Cl)cc1	HCMV inh -61
O=C(NCc1cccn1Cc1ccccc1)Nc1ccc(Br)cc1F	HCMV inh -83 (no result: HCV inh, AmpC inh no detg)
COc1cccc(-n2cc(C(=O)NCCc3ccc(C)cc3)c3ccccc3c2=O)c1	HCMV inh -61 (no result: HCV inh, AmpC inh no detg)
CSc1cccc(NC(=O)C(=O)NCc2ccccc2)c1	none
Cn1c2ccc(F)cc2c2nnc(SCCN3CCCCC3)nc21	HCV inh 11.2µM, HCMV inh -86.2!
COc1ccc(OCCOC(=O)CNS(=O)(=O)c2ccc(SC)c([N+](=O)[O-])c2)cc1	none
Fc1ccc(NC(=S)NC2CCN(Cc3ccccc3)CC2)cc1	HCV inh inconclusive
COc1ccc(Cn2cccc(NC(=O)Nc3ccc(F)cc3)c2=O)cc1	HCV inh inconclusive, HCMV inh inconclusive
O=C(NCCCN1CCC(Cc2ccccc2)CC1)C1CC(=O)N(C2CCCCCC2)C1 (stereo unspecified)	HCV inh 4µM
COc1ccc(O)c(CN2CCC3(CCC(CNC(=O)c4ccccc4)O3)CC2)c1 (stereo unspecified)	none (no result: HCV inh, AmpC inh no detg, HCMV inh, AmpC inh detg)
S=c1[nH]nc(C2CCCCC2)n1/N=C/c1ccncc1	HCMV inh -88
CC(=O)c1cccc(NC(=O)c2nc(-c3ccccc3)n(-c3cccc(Cl)c3)n2)c1	none (no result: HCV inh, AmpC inh no detg)
CCN(Cc1ccncc1)Cc1ccc2c(c1)CN(C(=O)c1ccc(C#CC(C)(C)O)o1)CCO2	none (no result: HCV inh, AmpC inh no detg, HCMV inh, AmpC inh detg)
Cc1noc(C)c1C(=O)N1CCCC(C(=O)c2cccc(C(F)(F)F)c2)C1 (stereo unspecified)	none
COc1ccccc1NC(=O)N1CC(=O)N2[C@H](CO)[C@@H](c3ccc(Br)cc3)[C@H]2C1	none (no result: HCV inh, AmpC inh no detg, FMDV inh, AmpC inh detg)
Cc1ccc2sc(N(CCCN(C)C)C(=O)c3ccc(S(=O)(=O)N(C)C)cc3)nc2c1C	HCV inh inconclusive
COC(=O)[C@@H]1[C@@H](CO)[C@@H]2Cn3c(cccc3=O)[C@@H]2N1C(=O)c1cnccn1	none (no result: HCV inh, AmpC inh no detg, FMDV inh, AmpC inh detg)
O=C(Nc1cccc(Cl)c1)Nc1ccc2nccnc2c1	HCV inh inconclusive, HCMV inh -77
Cc1ccc(Cl)cc1N(C)C(=O)c1noc2c1CCCCC2	HCMV inh -64 (no result: HCV inh, AmpC inh no detg)
CCc1ccccc1N1CC(c2nc3ccccc3n2CCOc2ccc(Cl)c(C)c2)CC1=O (stereo unspecified)	FMDV inh 28µM, HCMV inh -62 (no result: HCV inh, AmpC inh no detg)
CCOC(=O)Cn1c(=O)oc2cc(S(=O)(=O)Nc3cc(OCC)ccc3OCC)ccc21	none
CCOc1cnc(-c2c(-c3c(Cl)cccc3Cl)noc2C)o1	HCMV inh -61, AmpC inh detg inconclusive
Cc1cc(C)c2sc(N(CCCN(C)C)C(=O)c3ccc(Br)s3)nc2c1	HCV inh 12.6µM, FMDV inh inconclusive, AmpC inh detg inconclusive
COc1ccc(N(CC(=O)Nc2ccc(C)cc2)S(=O)(=O)c2c(C)noc2C)cc1	none
O=C1OC(c2ccccc2)=NC12CC2c1ccc(Cl)cc1 (stereo unspecified)	FMDV inh 28µM
CC1=C(CC[C@@H](C)CO)OC2CC3C4CCC5CC(O)CCC5(C)C4CC(=O)C3(C)C12 (stereo partly specified)	HCV inh inconclusive, FMDV inh inconclusive (no result: AmpC inh no detg, AmpC inh detg)
Cc1cccc(Cc2ccc3ncc(-c4cccc(C(N)=O)c4)n3n2)c1	HCMV inh -72 (no result: HCV inh, AmpC inh no detg, FMDV inh, AmpC inh detg)
COc1ccc(-c2nc3cnc(N4CCOCC4)nc3n(C[C@H]3CCCO3)c2=O)cc1	none (no result: HCV inh, AmpC inh no detg, HCMV inh, AmpC inh detg)
CCCc1c(NC(=O)Nc2ccc(F)cc2)cnn1-c1ccccc1	HCMV inh -67.2
O=c1[nH]c(Nc2nc3ccccc3o2)nc2c1CCCC2	HCMV inh -99, AmpC inh detg inconclusive (no result: FMDV inh)
Cn1c(=O)c2sccc2n2c(CCC(=O)N3CCN(c4ccc(F)cc4)CC3)nnc12	none (no result: HCV inh, AmpC inh no detg, FMDV inh, HCMV inh)
O=C(COC(=O)CSc1ccc([N+](=O)[O-])cc1)NC1CCCCCCC1	AmpC inh no detg 31.6µM, AmpC inh detg inconclusive
CCn1cc([N+](=O)[O-])c(=O)c2cc(F)c(N3CCOCC3)cc21	none
CCOc1cc(C(=O)NN=C2CCCC2)cc(OCC)c1OCC	HCMV inh -75.9, AmpC inh detg inconclusive
Cc1ccc2c(=O)n3c(nc2c1)C(Cc1ccccc1)NC(=O)c1cc2ccccc2cc1-3 (stereo unspecified)	none (no result: HCV inh, AmpC inh no detg, AmpC inh detg)
Nc1ncnc2c1ncn2[C@@H]1O[C@H](CO)C[C@H]1O	HCV inh 10µM (no result: AmpC inh no detg, AmpC inh detg)
CCCS(=O)(=O)c1c(S(=O)(=O)CCC)c2cc(C(C)(C)C)ccn2c1C(=O)c1ccc(OC)c(OC)c1	none (no result: HCV inh, AmpC inh no detg)
Cc1ccc2nc(NNC(=O)c3ccc(S(=O)(=O)N4CCc5ccccc5C4)cc3)sc2c1	HCV inh 2.5µM, AmpC inh no detg inconclusive, FMDV inh inconclusive, HCMV inh -99, AmpC inh detg inconclusive
CC1=C(C(=O)Nc2cc(C(=O)N3CCN(c4cccc(C)c4)C(C)C3)ccc2C)SCCO1 (stereo unspecified)	HCV inh inconclusive, HCMV inh inconclusive
COC(=O)/C(=C\c1cc(OC)c(OC)c(OC)c1)c1nc2ccccc2[nH]1	HCV inh inconclusive, FMDV inh 16µM, HCMV inh -98
Cc1ccc2[nH]cc(C(=O)NCc3cccs3)c(=O)c2c1	HCV inh 10µM (no result: FMDV inh)
COC(=O)CN1C(=O)[C@H]2[C@@H](c3ccc(C)o3)N3C(=O)CN(CC4CC4)C(=O)[C@@]3(Cc3ccccc3)[C@H]2C1=O	HCMV inh -92.7
Cn1nc(C(=O)Nc2ccc3c(c2)OCCO3)c2ccccc2c1=O	HCV inh inconclusive
CCNC(=S)N/N=C(\C)c1ccc(N2CCOCC2)cc1	HCV inh inconclusive
S=C(Nc1cccc(Cl)c1Cl)NC1CCN(Cc2ccccc2)CC1	HCV inh inconclusive, HCMV inh -66
COc1ccccc1NC(=O)N1CC=C(c2c[nH]c3ccccc23)CC1	none (no result: HCV inh, AmpC inh no detg)
Cc1ccc(CNC(=O)c2cc(Sc3ccc(F)cc3F)nc3ccccc23)cc1	HCMV inh -66 (no result: HCV inh, AmpC inh no detg)
CC(=O)Nc1ccc(NC(=O)C(C)N(C)CC(=O)Nc2ccccc2Br)cc1 (stereo unspecified)	HCMV inh inconclusive
CSc1ccc(NC(=O)Nc2cccn(Cc3ccccc3)c2=O)cc1	HCV inh 3.5µM, FMDV inh inconclusive, HCMV inh -84

Screening data (PubChem BioAssay)
